# Data: PubChem BioAssay (NCATS)
# Inconclusive results are not listed. Where a call stands in place of a potency, no number is given. A number with no mark means an inactive call. Calls of active or inactive are those of the source. Calls follow the shape of the dose curve; as a rule, active = well fitted curve in the direction sought with a large enough effect; inconclusive = small, poorly fitted or top-dose-only effect, or another doubt; inactive = no such curve, though single readings can be large; an effect the other way counts as inactive or inconclusive.
# Experiments:
# [1] = target: Aldehyde dehydrogenase, mitochondrial (Homo sapiens) (UniProt P05091); experiment: qHTS for Inhibitors of the Aldehyde Dehydrogenase Family (ALDH2) Primary screen (AID 2061308); also: nearly all actives have a fitted effect of over 55% in size
# [2] = target: Retinaldehyde dehydrogenase 3 (Homo sapiens) (UniProt P47895); experiment: qHTS for Inhibitors of the Aldehyde Dehydrogenase Family (ALDH1A3) Primary screen (AID 2061315)
SMILES,Potency [1],Potency [2],"activity change, negative = inhibition [1]","activity change, negative = inhibition [2]"
O=S(=O)(Nc1nc(CN2CCOCC2)nc2sc3c(c12)CCC3)c1ccc2c(c1)OCCO2,inactive,inactive,,
Cc1ccc(OCCn2c(CCNC(=O)C3CCOCC3)nc3ccccc32)cc1,inactive,inactive,,
COc1ccc([S+](=O)([O-])Nc2ccc(-c3nc4ccccc4[nH]3)cc2)cc1OC,inactive,inactive,,
Cc1nc(N2CCOCC2)c2nc(-c3ccccc3)n(CCCN3CCCCC3C)c2n1 (configuration not stated),inactive,inactive,,
CC(Nc1nc(-c2ccccc2C(F)(F)F)nc2ccccc12)c1ccc(-c2ccncc2)cc1 (configuration not stated),inactive,inactive,,
Cc1cc2c(s1)c1cnn(Cc3cccc4cccnc34)c(=O)c1n2C,inactive,inactive,,
O=C(OCC#CCSc1nnc(-c2cccc3ccccc23)o1)c1sc2ccccc2c1Cl,inactive,inactive,,
O=C(Nc1ccc(-c2nc3ccccc3[nH]2)cc1)c1ccncc1,inactive,inactive,,
Fc1ccc(-c2nc(-c3c(F)cccc3F)[nH]c2-c2ccncc2)cc1,inactive,inactive,,
CCC(C(=O)NC(=O)NC(C)=O)c1ccccc1 (configuration not stated),inactive,inactive,,
N#Cc1ncc(C(=O)OCC(=O)NC2C3CC4CC(C3)CC2C4)cn1 (configuration not stated),inactive,inactive,,
COc1cc(O)c(C(CC(=O)N2CCC(c3ccccc3)CC2)c2ccc3c(c2)OCO3)c(OC)c1 (configuration not stated),inactive,inactive,,
Cc1cc(C)nc(NC(=S)N2CCN(c3ncc(Cl)cc3Cl)CC2)c1,inactive,inactive,,
O=C(Cc1ccccc1)Nc1sc2c(c1C(=O)Nc1cccc(Cl)c1)CCCC2,inactive,inactive,,
CC(=O)Nc1sc2c(c1C(=O)c1ccccc1)CCN(C(C)C)C2,inactive,inactive,,
Cc1nc(NCc2ccc(-c3ccnc(C(F)(F)F)c3)cc2)c2ccccc2n1,inactive,inactive,,
Cc1ccc(NS(=O)(=O)c2ccc3c(c2)NC(=O)CO3)cc1C,inactive,inactive,,
Fc1ccccc1-c1ccc(Nc2nc(-c3ccncc3)nc3ccccc23)cc1F,inactive,inactive,,
Cc1ccc(-c2nccc(=O)n2C(C)C(=O)NCCc2ccccc2)cc1 (configuration not stated),inactive,inactive,,
CC(O)c1cc2c(s1)c1cnn(Cc3ccccc3F)c(=O)c1n2C (configuration not stated),inactive,inactive,,
CC(=O)O[C@@H]1C[C@]2(C)[C@@]3(CCC4[C@@]5(C)CC[C@H](O[C@@H]6O[C@H](C(=O)O)[C@@H](O)[C@H](O[C@@H]7O[C@H](CO)[C@H](O)[C@H](O)[C@H]7O[C@@H]7O[C@@H](C)[C@H](O)[C@@H](O)[C@H]7O[C@@H]7OC[C@](O)(CO)[C@H]7O)[C@H]6O[C@@H]6O[C@H](CO)[C@H](O)[C@H](O)[C@H]6O)C(C)(C)C5CC[C@]42C)O[C@@H](O)[C@]12C3CC(C)(C)[C@@H](OC(=O)/C=C/c1ccc(O)c(O)c1)[C@@H]2OC(=O)/C=C/c1ccccc1 (some centres not stated),,,3.11% [at 11.2 µM],17.4% [at 11.2 µM]
O=C(Cc1ccccc1)Nc1sc2c(c1C(=O)Nc1ccc(Cl)cc1)CCOC2,inactive,inactive,,
COc1cccc(-c2ccc3ncnc(NCc4cccc(F)c4)c3c2)c1,inactive,inactive,,
FC(F)(F)c1ccccc1-c1nc(NCC23CC4CC(CC(C4)C2)C3)c2ccccc2n1,inactive,inactive,,

SMILES,Potency [1],Potency [2],"activity change, negative = inhibition [1]","activity change, negative = inhibition [2]"
CC(C)O[C@@H]1O[C@H](CO)[C@@H](O)[C@H](O)[C@H]1O,inactive,inactive,,
Cc1cc(C)nc(NC(=S)N2CCN(S(=O)(=O)c3cccc(C(F)(F)F)c3)CC2)c1,inactive,inactive,,
CCCc1cc(=O)c2ccccc2n1C,inactive,inactive,,
Cc1ccc(S(=O)(=O)N(C)c2ccccc2C(=O)Nc2nc(-c3ccccc3)cs2)cc1,inactive,inactive,,
COc1ccccc1-c1nc(NCc2ccc(-c3cccnc3)cc2)c2ccccc2n1,inactive,inactive,,
CCOC(=O)C1CCN(C(=O)C(C)(C)NC(=O)Nc2ccc3sccc3c2)CC1,inactive,inactive,,
CC(OC(=O)c1ccc(S(C)(=O)=O)c([N+](=O)[O-])c1)C(=O)NC1C2CC3CC(C2)CC1C3 (configuration not stated),inactive,inactive,,
Cc1nc(N2CCOCC2)c2nc(-c3ccccc3)n(CCN3CCCCC3)c2n1,inactive,inactive,,
Cc1cc(C)nc(NC(=S)N2CCN(c3nccc4ccccc34)CC2)c1,inactive,inactive,,
Cc1cc2c(s1)c1cnn(Cc3ccccc3F)c(=O)c1n2C(C)C,inactive,inactive,,
N#CC1=C(Nc2nc3ccccc3o2)OC2=C(C(=O)CCC2)C1c1[nH]ncc1Cl (configuration not stated),inactive,inactive,,
COc1ccc(C(=O)Nc2nnc(-c3ccco3)o2)cc1,inactive,inactive,,
c1ccc(OCc2nnc3n2N=C(c2ccccc2)CS3)cc1,inactive,inactive,,
O=C(O)c1ccc2c(c1)C(=O)N([C@H](Cc1ccc(O)c(O)c1)C(=O)O)C2=O,inactive,inactive,,
CCOC(=O)c1ccoc1-c1ccc2ncnc(NCc3ccc(C)o3)c2c1,inactive,inactive,,
COc1ccc(CC(=O)Nc2ccc(S(=O)(=O)Nc3cc(C)on3)cc2)cc1C,inactive,inactive,,
Cc1ccccc1N(C)C1=N[S+](=O)([O-])c2ccccc21,inactive,inactive,,
c1nc(NCCc2cnc[nH]2)c2cc(-c3ccc4c(c3)OCO4)ccc2n1,inactive,inactive,,
COc1ccccc1C(=O)N1CCc2cc(-c3nc(NC(=O)Cc4ccc5c(c4)OCO5)sc3C)ccc21,inactive,inactive,,
Cc1cc(-c2nnc3n2CCC3)c(C)n1-c1ccccc1,inactive,inactive,,
Cc1nnc2sc(-c3cccc(NC(=O)c4ccc(-c5cccc(Cl)c5)o4)c3)nn12,inactive,inactive,,
O=C1CCc2cc(S(=O)(=O)Nc3ccc(F)c(Cl)c3)c(F)cc2N1,inactive,inactive,,
CCOC(=O)C1CCN(C(=O)C(C)(C)NC(=O)Nc2ccc3c(c2)CCC3)CC1,inactive,inactive,,
NC(=O)C1CCN(c2nc(-c3cccs3)cs2)CC1,inactive,inactive,,

SMILES,Potency [1],Potency [2],"activity change, negative = inhibition [1]","activity change, negative = inhibition [2]"
COc1cccc2nc3sc(Nc4ccc5c(c4)CCC5)nn3c(=O)c12,inactive,inactive,,
Cc1cnc(-c2ccccc2C(F)F)nc1NCC1CN(c2cnccn2)C1,inactive,inactive,,
COC(=O)c1cncc(NC(=O)c2cccs2)c1,inactive,inactive,,
Cc1cc(C)nc(NC(=S)N2CCN(c3ccc4nncn4c3)CC2)c1,inactive,inactive,,
CNc1nc(-c2ccc3c(N)n[nH]c3c2)cc(N2CC(C(=O)NC3CCCCC3)CCC2C)n1 (configuration not stated),inactive,inactive,,
O=S1(=O)N=C(Oc2ccccc2-c2ccccc2)c2ccccc21,inactive,inactive,,
Cc1ccc(OCCn2c(CCNC(=O)c3ccc(C#N)cc3)nc3ccccc32)cc1,inactive,inactive,,
Cc1ccc(-c2ccc(=O)n(CC(=O)N(C)[C@H](C)c3ccccc3)n2)cc1,inactive,inactive,,
Cc1cc(NS(=O)(=O)c2ccc(NC(=O)Cc3ccccc3)cc2)no1,inactive,inactive,,
CCCn1c(-c2ccc(F)cc2)nc2c(NCCN(C(C)C)C(C)C)nc(C)nc21,inactive,inactive,,
CC(=O)Nc1sc2c(c1-c1ccc(-c3nn[nH]n3)cc1)CCNC2,inactive,inactive,,
CCC(O)(c1nnc(NCc2ccc3c(-c4ccc(F)cc4)cc(=O)oc3c2)o1)C(F)(F)F (configuration not stated),inactive,inactive,,
COc1ccc(C2Nc3ccccc3C(=O)N2Cc2ccc3c(c2)OCO3)cc1COc1c(C)cc(NC(C)=O)cc1C (configuration not stated),inactive,inactive,,
c1ccc(CNCc2nnc(-c3cc4ccccc4[nH]3)s2)cc1,inactive,inactive,,
COc1cc(OC)cc(-c2nnc3n2N=C(c2ccc(OC)c(OC)c2)CS3)c1,inactive,inactive,,
CC(C)c1ccccc1-c1nc(NCc2ccc(-c3cccnc3)cc2)c2ccccc2n1,inactive,inactive,,
NCc1ccc(Nc2ncc(F)c(Nc3ccccc3)n2)cc1,inactive,inactive,,
CC(=O)c1cccc(-c2ccc(-c3nc4ccccc4c(=O)[nH]3)o2)c1,inactive,inactive,,
O=C1CCc2cc(S(=O)(=O)Nc3ccccc3Cl)ccc2N1,inactive,inactive,,
CC1=CCC(O)C2(C)CCC3C(C)C(=O)OC3C12 (configuration not stated),inactive,inactive,,
O=C(Cc1ccc(Cl)c(Cl)c1)Nc1ccc(S(=O)(=O)NCc2ccco2)cc1,inactive,inactive,,
Cc1nc(-c2ccc([S+](=O)([O-])N3CCN([S+](=O)([O-])c4c(F)cccc4F)CC3)s2)cs1,inactive,inactive,,
COc1ccc(/C=C2/C(=O)Nc3ccccc32)cc1O,inactive,inactive,,
